# Data published in PubChem BioAssay AID2328 (The Scripps Research Institute Molecular Screening Center, 2010).
# The other results are listed elsewhere or left out. The source made the active and inactive calls.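 Rule for the calls: active = mean inhibition over triplicates above a set limit taken from the primary EBNA-1 screen (cut at about 37% in these data); inactive = the rest.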
# Target: Lytic switch protein BZLF1 (Epstein-Barr virus (strain B95-8)) (UniProt P03206)
# Test: blockers of Zta binding to ZRE DNA – biochemical, fluorescence polarization, triplicate, counter-screen for EBNA-1 inhibitor project (AID 2328);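 note: purified full length Zta protein with Cy5 labeled ZRE DNA probe; 0% = Zta with DMSO and 100% = wells lacking Zta protein; inhibitors lower polarization by freeing the labeled DNA probe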
# Details: Cy5 fluorescence polarization, at 11.1 µM, stronger effect = higher value
# Chain of Lytic switch protein BZLF1 (Epstein-Barr virus (strain B95-8)) (P03206 whole entry, looked up): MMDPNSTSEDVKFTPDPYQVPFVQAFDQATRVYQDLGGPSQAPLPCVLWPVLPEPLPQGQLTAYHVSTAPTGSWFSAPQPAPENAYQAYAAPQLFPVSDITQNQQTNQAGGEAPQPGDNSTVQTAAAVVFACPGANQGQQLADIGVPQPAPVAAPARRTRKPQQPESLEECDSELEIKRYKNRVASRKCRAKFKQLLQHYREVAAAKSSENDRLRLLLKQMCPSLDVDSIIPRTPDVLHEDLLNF
row,SMILES,inhibition
1,Cc1[nH]n(C(N)=S)c(=O)c1N=Nc1ccc(Cl)cc1Cl,-7.48% (inactive)
2,COc1ccc(C)cc1NC(=O)NCc1ccccn1,-2.35% (inactive)
3,N#Cc1ccc(N2Cc3ccccc3/C2=N/C(=O)Nc2ccc(Cl)cc2)cc1,-9.43% (inactive)
4,COc1ccc(C(=O)CSc2nnc(NC(=O)C3CC(=O)N(c4cccc(OC)c4)C3)s2)cc1 (stereo unspecified),-0.54% (inactive)
5,Cc1cccc(NC(=O)Cn2c(=O)n(Cc3ccccc3)c(=O)c3c(C)c(C)sc32)c1,-8.61% (inactive)
6,CC(=O)Nc1ccc(S(=O)(=O)NCC(=O)OCc2cc(=O)oc3ccc4ccccc4c23)cc1,7.35% (inactive)
7,COc1ccc(-c2ccc(Nc3ccc(S(=O)(=O)N4CCCC4)cc3)nn2)cc1OC,-8.43% (inactive)
8,COc1ccc(CNc2nc3c(c(=O)[nH]c(=O)n3C)n2Cc2ccccc2)cc1,-15.5% (inactive)
9,CCc1nccn1S(=O)(=O)c1cccc([N+](=O)[O-])c1,0.63% (inactive)
10,CCC(=O)Nc1ccc(C(=O)Nc2ccc3c(c2)C(=O)N(CC2CCCO2)C3=O)cc1 (stereo unspecified),-3.33% (inactive)
11,COc1ccc(-c2nonc2NC(=O)c2oc3ccc(F)cc3c2C)cc1OC,-0.1% (inactive)
12,CCOc1ccc(NC(=O)c2ccc(NC(=O)COC(=O)c3ccc(NC(=O)CC#N)cc3)cc2)cc1,6.56% (inactive)
13,COc1ccc(CCNC(=S)N2CCN(S(=O)(=O)c3ccc(F)cc3)CC2)cc1,-0.49% (inactive)
14,Cc1cccc(N(CC(=O)Nc2ccc(-c3nc4ccc(C)cc4s3)cc2)S(C)(=O)=O)c1,13.4% (inactive)
15,COC(=O)CSc1nc(C)c2ccc(OC)cc2n1,-0.69% (inactive)
16,N#Cc1nc(N)nc(N(c2ccccc2)c2ccccc2)n1,-3.66% (inactive)
17,CCOc1cccc(NC(=O)Cn2nc(-c3ccc4c(c3)OCCO4)ccc2=O)c1,-0.94% (inactive)
18,Cc1ccc(C(=O)NNC(=O)c2cc3cc4ccccc4nc3s2)cc1,7.01% (inactive)

row,SMILES,inhibition
1,CC(=O)c1c(C)[nH]c(C(=O)OCC(=O)Nc2sc3c(c2C#N)CCCC3)c1C,5.6% (inactive)
2,CCOc1ccc(OCC)c(NC(=O)C(NS(=O)(=O)c2ccc3c(c2)oc(=O)n3C)C(C)C)c1 (stereo unspecified),22.3% (inactive)
3,Nc1nnc(SCC(=O)Nc2ccc3nc(SCC(=O)Nc4ccccc4)sc3c2)s1,8.16% (inactive)
4,CCOc1cccc(SCc2noc(C(=O)NC(C)C)c2C(=O)O)c1,2.79% (inactive)
5,COc1ccc(C(=O)Nc2cccc(NC(=O)c3ccc(OC)cc3OC)n2)c(OC)c1,7.79% (inactive)
6,Cc1ccc(-c2nn(-c3ccccc3)cc2/C=C2\SC(=S)N(CCCCCC(=O)O)C2=O)o1,5.22% (inactive)
7,CCOc1[nH]n(-c2ccc(Cl)cc2)c(=O)c1C=Nc1ccc(O)cc1,6.97% (inactive)
8,O=C(Nc1cccc(NC(=O)c2ccc(Br)cc2)c1)c1ccccc1,4.83% (inactive)
9,COc1ccc(NC(=O)NCc2ccc3c(c2)OCO3)c(OC)c1,-15.6% (inactive)
10,Nc1ccc(S(=O)(=O)Nc2nccc(/C=C/c3ccc(Br)s3)n2)cc1,-3.48% (inactive)
11,O=C(Nc1ccc2ccccc2c1)Nc1ccc2snnc2c1,1.17% (inactive)
12,Cc1ccc(O)c(/C=N/NC(=O)COc2ccc3c(C)cc(=O)oc3c2)c1,-17% (inactive)
13,O=C(COc1ccc(/C=N/NC(=O)c2ccc(O)cc2)cc1)Nc1ccc([N+](=O)[O-])cc1,31.8% (inactive)
14,O=C(CCCn1c(SCC(=O)c2ccc(F)cc2)nc2ccccc2c1=O)NCc1ccco1,10.2% (inactive)
15,C/C(=N\N=C(N)N)c1ccc(Cl)cc1,1.14% (inactive)
16,CCOc1ccc(C(=O)NC(=S)Nc2ccc(NC(=O)C(C)C)cc2)cc1[N+](=O)[O-],-3.36% (inactive)
17,CCOC(=O)c1ccc(NC(=O)C2CC(=O)Nc3nc4ccccc4n32)cc1 (stereo unspecified),-17.7% (inactive)
18,COC(=O)C1=CN(Cc2ccc(OC)cc2)C=C(C(=O)OC)C1c1ccc(O)c(OC)c1,-0.26% (inactive)
